The nature of test [1]: Her2 expression decrease, cell viability multiplex – SKBR3 breast tumor cells, AlphaScreen, ATP viability, primary screen (AID 461;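 active = Her2 level under about 52% in both replicate screens, with viability over 70% of control, limit read from the data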;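 as to Her2 level: lower value means less Her2 protein in the cells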;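 as to viability: percent of carrier control wells set as 100% viability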). The conditions noted are these: SKBR3 Her2 protein level, 18-24 h, measured here: SKBR3 viability, ATP luminescence, at 10 µM.
The target of test [2] is Receptor tyrosine-protein kinase erbB-2 (Homo sapiens) (UniProt P04626). The description is as above. The following applies: 18-24 h, at 10 µM, stronger effect = lower value.
Test [3] can be described thus: reduced viability of SK-BR-3 breast cancer cells – cell-based, 24 h, human, pilot screen (AID 572;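 active = viability at or below 10% of carrier control in both of two separate runs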;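 also: compound exposure lasted between 18 and 24 h rather than exactly 24 h; 100% = carrier-treated control wells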). The conditions noted are these: SK-BR-3 viability, CellTiter-Glo luminescence, at 10 µM, stronger effect = lower value. (Cellular ATP, detected with luciferase, serves as a proxy for viable cell number.)
Test [4] in a line: HUVEC growth inhibition – cell-based, human, primary screen (AID 575;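 active = viability at or below 30% in both replicate assays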;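 also: 100% = median of untreated cell wells with 0.1% DMSO on each plate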). The conditions noted are these: HUVEC proliferation, CellTiter-Glo luminescence, 72 h; at 10 µM; stronger effect = lower value.
A short description of test [5]: H69AR cell proliferation blockers – human, duplicate replicates, primary screen (AID 580;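 active = viability at or under a set limit in both replicates, limit being median viability minus 3 SD, cut at about 48% in these data, passing the limit was not always enough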;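 also: 100% = mean luminescence of untreated wells and 0% = no signal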). The following applies: H69AR lung tumor cells viability, ATP luminescence, 72 h; at 10 µM; stronger effect = lower value.
The nature of test [6]: MRP1 drug-resistance reversers in H69AR cells – cell-based, doxorubicin co-treatment, pilot screen (AID 601;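 active = viability loss from added drug above about 55%, and viability with drug at most 40%, in both replicates, limit read from the data, passing the limit was not always enough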). The conditions noted are these: CellTiter-Glo, 72 h, at 10 µM; for differential viability (reversal): stronger effect = higher value.
Test [7] can be described thus: yeast transport mutant growth inhibition pilot in 384-well plates, post-Golgi transport modulator project (AID 636; in the data active = inhibition above about 31%). The following applies: absorbance 615 nm, about 18 h, stronger effect = higher value.
The nature of test [8]: growth suppression of yeast trafficking mutant, preliminary HTS, modulators of trafficking downstream of Golgi apparatus project, 1536-format plate, OD 615 nm (AID 637). The following applies: yeast transport mutant growth, absorbance 615 nm, 18 h; stronger effect = higher value.
The nature of test [9]: S. cerevisiae growth inhibition in permissive medium (OD615), pilot counter-assay for S. cerevisiae lifespan shortening project, permissive growth control (AID 705;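 active = growth inhibition above 25% in both replicates, a cutoff set 3 SD above the mean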). The conditions noted are these: OD615, 24 h, at 10 µM, stronger effect = higher value.
Test [10] is described as follows: S. cerevisiae growth inhibition in restrictive medium, OD615, pilot screen, restrictive growth control, yeast lifespan reduction project (AID 706;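 active = growth inhibition above a set limit, 3 SD over mean compound inhibition, in both replicates, cut at about 43% in these data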;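 also: modified DeaD lifespan yeast strain shifted to restrictive glucose medium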). The following applies: OD615, 48 h, at 10 µM, stronger effect = higher value.
Test [11] can be described thus: doxorubicin toxicity protection in MRP-1 cells – H69AR cells, CellTiter-Glo, duplicate, MRP-1 activator project, pilot screen (AID 807;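 active = viability increase at or above a cutoff of the median across tested compounds plus 3 SD, cut at about 8.5% in these data, passing the limit was not always enough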;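 also: compound pretreatment 18-22 h then 72 h combined with doxorubicin; 0% = doxorubicin alone and 100% = vehicle without doxorubicin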). The following applies: H69AR viability with doxorubicin, CellTiter-Glo luminescence; at 10 µM; stronger effect = higher value.
A short description of test [12]: viability of HCT116 without oncogenic beta-catenin – human colon tumor cells, pilot screen (AID 823;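 active = cell viability at or below a set limit in both duplicate runs, the limit being the all-compound median minus 4 SD, cut at about 23% in these data, passing the limit was not always enough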;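 also: 0% = wells killed by 20 µM Hyamine and 100% = untreated DMSO cell wells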). The following applies: HCT116 beta-catenin knockout viability, CellTiter-Glo, 60 h; at 10 µM; stronger effect = lower value.
Test [13] is described as follows: viability of PTEN-null HCT116 cells – cell-based, HCT116 clonal line, CellTiter-Glo, pilot screen (AID 824;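 active = viability at or below 27.92% in each of two runs, the all-compound median minus 4 SD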;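 also: 0% = 20 µM Hyamine control and 100% = vehicle cell control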). The conditions noted are these: HCT116 PTEN-deleted viability, 60 h, at 10 µM, stronger effect = lower value.
Test [14] in a line: RAM pathway blockade in budding yeast – dse1pr::URA3 reporter, 5-FOA selection, pilot screen (AID 869;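 active = inhibition over a set limit, the all-compound mean plus 3 SD, in both replicate runs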;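 also: 0% = DMSO wells with no growth and 100% = 10 µM 1-NA-PP1 with full growth; RAM network block rescues cells from 5-FOA so hits raise OD615 growth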). The following applies: S. cerevisiae dse1pr::URA3 5-FOA growth, OD615, 2 d; at 10 µM; stronger effect = higher value; strain carries analog-sensitive mutant Cbk1 kinase.
Test [15] in a line: RAM signaling pathway blockade in yeast – S. cerevisiae, Pdr1DBD-CYC8 efflux-inhibited sensitized strain, primary screen (AID 1298;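 active = RAM network inhibition above 8.4% in each of two replicates, 3 SD over the compound average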;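 also: 0% = DMSO untreated cells without growth and 100% = 10 µM 1-NA-PP1 full growth; higher means more yeast growth rescued from 5-FOA killing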). The following applies: S. cerevisiae cbk1-as DSE1-URA3 strain, 5-FOA growth OD615, 2 d; at 50 µM; stronger effect = higher value.
The mark [16] stands for this setting: H69AR cells + 2 uM doxorubicin, measured here: viability with 2 uM doxorubicin, stronger effect = lower value.
The mark [17] stands for this setting: H69AR cells, compound alone cytotoxicity.

Inconclusive results are not listed. Active and inactive are the calls of the source. Rule as the data show it, unless noted: active = inhibition above about 30%; inactive = the rest.

Receptor tyrosine-protein kinase erbB-2 (Homo sapiens), sequence (P04626 whole entry, looked up): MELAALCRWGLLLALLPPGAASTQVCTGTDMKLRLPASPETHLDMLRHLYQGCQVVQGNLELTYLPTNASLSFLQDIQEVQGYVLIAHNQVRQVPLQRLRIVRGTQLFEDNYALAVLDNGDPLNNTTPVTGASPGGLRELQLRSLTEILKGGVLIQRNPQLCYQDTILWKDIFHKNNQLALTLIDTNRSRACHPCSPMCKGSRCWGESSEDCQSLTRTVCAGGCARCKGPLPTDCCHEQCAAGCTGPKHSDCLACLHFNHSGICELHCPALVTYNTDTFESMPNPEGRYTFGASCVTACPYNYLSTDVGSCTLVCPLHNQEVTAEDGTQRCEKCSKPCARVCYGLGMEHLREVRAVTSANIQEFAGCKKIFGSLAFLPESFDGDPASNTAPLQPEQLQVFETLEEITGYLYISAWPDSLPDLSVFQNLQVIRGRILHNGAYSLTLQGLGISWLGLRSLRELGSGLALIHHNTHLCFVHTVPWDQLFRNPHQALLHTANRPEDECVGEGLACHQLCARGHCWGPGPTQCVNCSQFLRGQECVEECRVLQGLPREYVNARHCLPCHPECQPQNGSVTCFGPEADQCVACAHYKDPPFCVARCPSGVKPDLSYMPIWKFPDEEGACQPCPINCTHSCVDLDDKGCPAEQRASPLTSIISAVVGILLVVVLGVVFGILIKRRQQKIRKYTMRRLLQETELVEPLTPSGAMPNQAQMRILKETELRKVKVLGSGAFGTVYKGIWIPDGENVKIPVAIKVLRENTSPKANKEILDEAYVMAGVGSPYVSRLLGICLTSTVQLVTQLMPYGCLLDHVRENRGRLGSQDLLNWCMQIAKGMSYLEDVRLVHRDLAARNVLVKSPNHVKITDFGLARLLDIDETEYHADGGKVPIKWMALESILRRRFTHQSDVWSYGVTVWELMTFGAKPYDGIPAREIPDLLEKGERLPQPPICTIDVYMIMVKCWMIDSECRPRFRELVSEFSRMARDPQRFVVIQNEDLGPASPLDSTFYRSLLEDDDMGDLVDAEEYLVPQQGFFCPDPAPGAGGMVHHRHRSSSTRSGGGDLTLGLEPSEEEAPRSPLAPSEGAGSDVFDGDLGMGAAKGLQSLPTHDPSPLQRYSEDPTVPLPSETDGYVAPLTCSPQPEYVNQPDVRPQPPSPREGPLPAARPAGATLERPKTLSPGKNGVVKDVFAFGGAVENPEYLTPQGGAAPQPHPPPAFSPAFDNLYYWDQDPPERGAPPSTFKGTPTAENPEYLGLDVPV

In general, viability refers to a read-out of living cells in per cent, often relative to untreated cells. A word on the inhibition: it is the change of the read-out against control, counted positive when it falls. For `O=C(c1ccc2nc(N3CCCCC3)sc2c1)N1CCN(c2ccccn2)CC1`, the viability is 87% in [1]; 87% (inactive) in test [3]; 68.1% (inactive) in test [4]; 102% (inactive) in [5]; 100% in test [6] (setting [16]); 102% in test [6] (setting [17]). The viability in [12] is 106% (inactive); in test [13], 98.6% (inactive). In test [2], the Her2 level was 102% (inactive). The differential viability (reversal) in test [6] (H69AR cells + 2 uM doxorubicin) is 2.3% (inactive). In addition, the inhibition in test [7] was -1.54% (inactive); in test [8] it was 1% (inactive); in [14], 2.38% (inactive). The growth inhibition in [9] was 2.65% (inactive); in test [10], -0.825% (inactive). In addition, the viability increase in test [11] is 0.27% (inactive). Further, the RAM network inhibition in test [15] is -1.58% (inactive).

As for `c1ccc2c(c1)nc(NC1CCCCC1)c1nncn12`, the viability in test [1] was 98.5%; in [3], 98.5% (inactive); in [4], 86.6% (inactive); in test [5], 90.8% (inactive); in test [6] (setting [16]) it was 70.9%; in test [6] (setting [17]) it was 90.8%. The viability in test [12] is 89.9% (inactive); in [13], 83.3% (inactive). The Her2 level in test [2] is 109% (inactive). For the same compound, the differential viability (reversal) in [6] (H69AR cells + 2 uM doxorubicin) was 19.9% (inactive). The inhibition in [7] was -5% (inactive); in [8] it was -1.17% (inactive); in test [14] it was 0.325% (inactive). Besides, the growth inhibition is -8.94% (inactive) in test [9] and -7.48% (inactive) in [10]. In addition, in [11], the viability increase is -6.65% (inactive). Also, the RAM network inhibition in [15] was 2.5% (inactive).

Consider `O=C1C2C3C=CC(C3)C2C(=O)N1c1cccc(N2C(=O)C3C4C=CC(C4)C3C2=O)n1` (stereo not given), for which the viability is 91% in [1]; 91% (inactive) in test [3]; 109% (inactive) in test [4]; 93.4% (inactive) in test [5]; 97.6% in test [6] (setting [16]); 93.4% in test [6] (setting [17]). The viability in [12] and in [13] was 104% (inactive) throughout. In addition, in test [2], the Her2 level was 100% (inactive). Further, the differential viability (reversal) in test [6] (H69AR cells + 2 uM doxorubicin) was -4.17% (inactive). The inhibition in test [7] is -4.73% (inactive); in test [8], 4.75% (inactive); in [14], 3.84% (inactive). Moreover, the values for the growth inhibition in test [9] and in test [10] were -12% (inactive) and -11.8% (inactive), respectively. Also, the viability increase in test [11] was -0.89% (inactive). For the same compound, the RAM network inhibition in [15] was 5.46% (inactive).

On to `O=C(CCn1c(=O)oc2ccccc21)NCCN1CCOCC1`, for which the viability is 104% in test [1]; 104% (inactive) in [3]; 93.4% (inactive) in test [4]; 85.9% (inactive) in [5]; 89.6% in test [6] (setting [16]); 85.9% in test [6] (setting [17]). In addition, the figures for the viability in [12] and in test [13] were 107% (inactive) and 101% (inactive), respectively. In addition, in test [2], the Her2 level was 120% (inactive). Further, the differential viability (reversal) in test [6] (H69AR cells + 2 uM doxorubicin) is -3.67% (inactive). In addition, the values for the inhibition in [7], in test [8] and in [14] were 0.8% (inactive), -6.5% (inactive) and 2.63% (inactive), respectively. For the same compound, the growth inhibition in test [9] was -9.38% (inactive); in test [10], -6.78% (inactive). The viability increase in test [11] is -1.28% (inactive). In test [15], the RAM network inhibition was 4.16% (inactive).

Take `O=C(Nc1ccc(N2C(=O)C3C4C=CC(C4)C3C2=O)cc1)Nc1nncs1` (stereo not given): the viability was 92% in test [1]; 92% (inactive) in [3]; 96.2% (inactive) in test [4]; 87.8% (inactive) in test [5]; 85.6% in [6] (setting [16]); 87.8% in test [6] (setting [17]). Also, the viability in test [12] is 97.6% (inactive); in test [13], 95.3% (inactive). Further, the Her2 level in test [2] was 108% (inactive). In test [6] (H69AR cells + 2 uM doxorubicin), the differential viability (reversal) is 2.15% (inactive). In addition, the figures for the inhibition in [7], in [8] and in test [14] were -3.47% (inactive), 0.83% (inactive) and 0.53% (inactive), respectively. Further, the figures for the growth inhibition in [9] and in [10] were -7.11% (inactive) and 6.49% (inactive), respectively. Besides, the viability increase in test [11] was -1.28% (inactive). In addition, the RAM network inhibition in test [15] was 3.5% (inactive).

Values taken from PubChem BioAssay.
